Drawing on PubChem BioAssay (EPA / NIEHS), this text covers outcome and AC50 for three compounds.

Assay [1] addresses Estrogen-related receptor gamma (Homo sapiens) (UniProt P62508). Briefly: ATG_ERRg_TRANS: Attagene TRANS-FACTORIAL HepG2 Assay for human Estrogen-Related Receptor gamma (ERRg) (AID 2282977; active means hit-call score of the fitted dose curve at least 0.9, where 1 is the maximum;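 further: hits increase reporter signal over DMSO so potencies reflect activators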). The note with it: HepG2 Attagene TRANS reporter, ERRg transactivation. In outline:
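Readout: fluorescent reporter-mRNA fragments resolved by capillary electrophoresis after RT-PCR and HpaI cut. Cells: transiently transfected HepG2 carrying GAL4-UAS reporters driven by exogenous NR-Gal4 chimeras, dosed 24 h. Activity fitted upward relative to DMSO baseline.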

Assay [2] addresses Hepatocyte nuclear factor 4-alpha (Homo sapiens) (UniProt P41235). Briefly: ATG_HNF4a_TRANS: Attagene TRANS-FACTORIAL HepG2 Assay for human Hepatocyte Nuclear Factor 4 alpha (HNF4a) (AID 2282982; active means hit-call score of the fitted dose curve at least 0.9, where 1 is the maximum). The note with it: HepG2 HNF4a transactivation reporter, mRNA readout. In outline: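 Transient MRTU transfection of HepG2, 24 h dosing. Readout: reporter mRNA via RT-PCR + capillary electrophoresis, fluorescence; activity fit upward relative to DMSO control.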

A short description of assay [3]: ATG_M_32_TRANS: Attagene TRANS-FACTORIAL HepG2 Assay for M32 Transcription Factor (Internal Marker) (AID 2282984; active means hit-call score of the fitted dose curve at least 0.9, where 1 is the maximum;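 further: transcript level of a background control reporter unit measured by RT-PCR and capillary electrophoresis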). To be noted: HepG2 Attagene TRANS M32 internal marker reporter. In outline: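 Read-out: fluorescent reporter cDNA fragments resolved by capillary electrophoresis after RT-PCR of total RNA. Transfected HepG2 cells were exposed to chemical for 24 h. Activity scored in the positive direction relative to DMSO.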

Assay [4] deals with Nuclear receptor subfamily 4 group A member 2 (Homo sapiens) (UniProt P43354). Briefly: ATG_NURR1_TRANS: Attagene TRANS-FACTORIAL HepG2 Assay for human Nuclear Receptor Related Protein 1 (NURR1) (AID 2282985; active means hit-call score of the fitted dose curve at least 0.9, where 1 is the maximum). To be noted: HepG2 Attagene TRANS reporter, mRNA readout. In outline:
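Read-out: reporter mRNA induction by RT-PCR plus capillary electrophoresis with fluorescence detection, after 24 h dosing of transfected HepG2 cells. Exogenous NR-Gal4 chimera activity drives GAL4-UAS reporter; activity fitted upward versus DMSO.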

Assay [5] concerns the target Transcriptional activator Myb (Homo sapiens) (UniProt P10242). Briefly: ATG_Myb_CIS: Attagene CIS-FACTORIAL HepG2 Assay for human Myeloblastosis (Myb) Proto-Oncogene Transcription Factor (AID 2282986). The note with it: HepG2 Attagene CIS-FACTORIAL Myb reporter transcription; actives raise or lower the signal. The method, boiled down:
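Using HepG2 liver cells bearing transiently transfected cis-promoter reporter constructs, the assay measures induction or loss of reporter mRNA after 24 hours of dosing. Detection used fluorescently labeled RT-PCR products separated by capillary electrophoresis.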

Assay [6] concerns the target Nuclear respiratory factor 1 (Homo sapiens) (UniProt Q16656). The assay can be described thus: ATG_NRF1_CIS: Attagene CIS-FACTORIAL HepG2 Assay for human Nuclear Respiratory Factor 1 (NRF1) Orphan Gene (AID 2282987). The note with it: HepG2 NRF1 cis-element reporter, Attagene multiplex; actives raise or lower the signal. In outline: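 Reporter mRNA induction or loss in HepG2 cells after 24 h dosing; cis-regulated reporter constructs report endogenous transcription-factor activity. Quantified by RT-PCR/capillary electrophoresis fluorescence, DMSO-referenced.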

A short description of assay [7]: ATG_NFI_CIS: Attagene CIS-FACTORIAL HepG2 Assay for human Nuclear Factor I (NFI) (AID 2282989). To be noted: HepG2 cis-regulatory reporter, NFI response element transcription; actives raise or lower the signal. In outline:
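Cells: human liver HepG2, transiently transfected with promoter-regulated reporter transcription units. Exposure 24 h. Detection: fluorescent RT-PCR products separated by capillary electrophoresis, normalised to DMSO negative control.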

For assay [8], the target named is Myc proto-oncogene protein (Homo sapiens) (UniProt P01106). Briefly: ATG_Myc_CIS: Attagene CIS-FACTORIAL HepG2 Assay for human Myelocytomatosis (Myc) Proto-Oncogene Transcription Factor (AID 2282990). To be noted: HepG2, Attagene cis-reporter transcription factor activity; actives raise or lower the signal. The method, boiled down: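 Read-out: fluorescent reporter mRNA fragments resolved by capillary electrophoresis after RT-PCR. Human HepG2 liver cells carried transfected cis-element reporter units and were dosed for 24 h. Gain or loss of signal fitted relative to DMSO baseline.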
Chain of Myc proto-oncogene protein (Homo sapiens) (P01106 whole entry, looked up, the tested form may be a part): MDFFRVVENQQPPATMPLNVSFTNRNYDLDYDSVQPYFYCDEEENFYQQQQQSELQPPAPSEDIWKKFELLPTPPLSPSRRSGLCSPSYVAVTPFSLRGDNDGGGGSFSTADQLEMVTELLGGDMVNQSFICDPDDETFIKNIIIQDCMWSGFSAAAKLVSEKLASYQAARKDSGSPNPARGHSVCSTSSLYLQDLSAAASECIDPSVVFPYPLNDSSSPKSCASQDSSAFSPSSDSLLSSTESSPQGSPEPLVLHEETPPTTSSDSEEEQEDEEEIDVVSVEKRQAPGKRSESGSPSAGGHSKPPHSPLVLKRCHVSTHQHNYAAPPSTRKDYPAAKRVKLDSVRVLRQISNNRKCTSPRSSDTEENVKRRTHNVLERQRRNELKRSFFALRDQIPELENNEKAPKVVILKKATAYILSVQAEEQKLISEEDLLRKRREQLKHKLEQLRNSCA

A short description of assay [9]: ATG_NF_kB_CIS: Attagene CIS-FACTORIAL HepG2 Assay for human Nuclear Factor Kappa B (NF-kB) (AID 2282991). To be noted: HepG2 Attagene cis-factorial NF-kB reporter mRNA; actives raise or lower the signal. The method, boiled down: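 DMSO served as negative control and baseline for bidirectional curve fitting. Transiently transfected HepG2 cells were dosed for 24 h, then reporter transcripts were measured by RT-PCR with capillary electrophoresis detection.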

A short description of assay [10]: ATG_NRF2_ARE_CIS: Attagene CIS-FACTORIAL HepG2 Assay for human Nuclear Factor Erythroid 2 Related Factor 2 (NFR2) response to Antioxidant Response Elements (ARE) (AID 2282992).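 On AC50: reporter mRNA level measured by RT-PCR and capillary electrophoresis fluorescence.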 The note with it: HepG2 Attagene ARE/NRF2 reporter, transcription factor activity; actives raise or lower the signal. The method, boiled down: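 Fluorescence intensity of reporter-specific cDNA fragments, separated by capillary electrophoresis, reflects mRNA induction in transfected HepG2 cells at 24 h. Activity is fitted bidirectionally, DMSO serving as baseline.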

A short description of assay [11]: ATG_Oct_MLP_CIS: Attagene CIS-FACTORIAL HepG2 Assay for human Octamer-Binding Transcription Factor (Oct) (AID 2282993). To be noted: HepG2 Attagene cis-factorial Oct reporter, mRNA; actives raise or lower the signal. In outline: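 HepG2, transient MRTU transfection, cis promoter elements; 24 h dosing; RT-PCR/CE fluorescence read-out of reporter mRNA; fit both directions vs DMSO.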

The nature of assay [12]: BSK_3C_TissueFactor: BioMAP Diversity Plus: 3C Assay for Tissue Factor Biomarker Activity (AID 2282997). The note with it: BioMAP 3C HUVEC, tissue factor biomarker readout; actives raise or lower the signal. In outline:
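After a 24 h chemical exposure of primary human umbilical vein endothelial cells, Tissue Factor levels were quantified by ELISA.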

Assay [13] is described as follows: BSK_3C_uPAR: BioMAP Diversity Plus: 3C Assay for Urokinase-type plasminogen activator receptor (uPAR) Biomarker Activity (AID 2282998). To be noted: BioMAP 3C HUVEC, uPAR biomarker ELISA; actives raise or lower the signal. The method, boiled down:
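A multiplexed primary-cell system built on human umbilical vein endothelium was used, with chemical present for 24 h before reading. Cell-surface uPAR was detected by ELISA; signal change in either direction counted against DMSO.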

Assay [14] is described as follows: BSK_4H_Eotaxin3: BioMAP Diversity Plus: 4H Assay for Eotaxin 3 Biomarker Activity (AID 2283000).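 Further: CCL26 protein level quantified by ELISA in parallel with SRB cytotoxicity check.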 To be noted: primary human endothelial cells (HUVEC); actives raise or lower the signal. In outline:
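Chemicals were added to human umbilical vein endothelium cultures, and Eotaxin-3 was quantified by ELISA at 24 h. Values were derived by bidirectional fitting with DMSO serving as negative control and activity baseline.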

In assay [15] the target is Bile acid receptor (Homo sapiens) (UniProt Q96RI1). The assay can be described thus: ATG_FXR_TRANS: Attagene TRANS-FACTORIAL HepG2 Assay for Farnesoid X Receptor (FXR) (AID 2282979; active means hit-call score of the fitted dose curve at least 0.9, where 1 is the maximum;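 further: hits raise reporter mRNA above DMSO so AC50 marks FXR activation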). The note with it: HepG2 Attagene TRANS FXR-GAL4 reporter transcription. The method, boiled down:
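Transient transfection of HepG2 with multiplexed GAL4-UAS reporter units; exogenous FXR-GAL4 chimera. Dose 24 h → TriZol RNA → oligo(dT) RT → PCR, 6-FAM primer extension, HpaI cut → CE. Gain vs DMSO.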

Assay [16] has as its target Cellular tumor antigen p53 (Homo sapiens) (UniProt P04637). The assay can be described thus: ATG_p53_CIS: Attagene CIS-FACTORIAL HepG2 Assay for human p53 Transcription Factor (AID 2282994). To be noted: HepG2 p53 cis-element reporter, Attagene mRNA; actives raise or lower the signal. The method, boiled down:
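Transiently transfected HepG2 (multiple cis reporter transcription units); exposure 24 h; reporter RNA via RT-PCR, 6-FAM extension, 2 h HpaI digest at 37 C, CE detection; DMSO baseline.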

Assay [17] is described as follows: BSK_3C_VCAM1: BioMAP Diversity Plus: 3C Assay for Vascular cell adhesion molecule 1 (VCAM1) Biomarker Activity (AID 2282999). To be noted: BioMAP 3C HUVEC, VCAM1 ELISA, cytokine-stimulated; actives raise or lower the signal. In outline: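 HUVEC primary cells, 24 h compound exposure; VCAM-1 by ELISA; gain/loss of signal fitted bidirectionally vs DMSO baseline.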
(ELISA stands for enzyme-linked immunosorbent assay.)

Assay [18] has as its target Oxysterols receptor LXR-alpha (Homo sapiens) (UniProt Q13133). The assay can be described thus: ATG_LXRa_TRANS: Attagene TRANS-FACTORIAL HepG2 Assay for human Liver X Receptor alpha (LXRa) (AID 2282980; active means hit-call score of the fitted dose curve at least 0.9, where 1 is the maximum). The note with it: HepG2 Attagene TRANS reporter, LXRa transactivation. In outline:
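Transfect HepG2 with GAL4-UAS multiplex reporter constructs (TRANS format, chimeric receptor-GAL4); treat 24 h; extract RNA, reverse-transcribe, PCR-amplify, FAM-label, HpaI-digest; resolve fragments by capillary electrophoresis. Upward response vs DMSO.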

In assay [19] the target is Oxysterols receptor LXR-beta (Homo sapiens) (UniProt P55055). Briefly: ATG_LXRb_TRANS: Attagene TRANS-FACTORIAL HepG2 Assay for human Liver X Receptor beta (LXRb) (AID 2282981; active means hit-call score of the fitted dose curve at least 0.9, where 1 is the maximum). To be noted: HepG2 Attagene TRANS GAL4-LXRb reporter, mRNA. The method, boiled down:
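Readout: fluorescent reporter mRNA fragments resolved by capillary electrophoresis after RT-PCR. System: transiently transfected human HepG2, exogenous LXRb-Gal4 chimera driving GAL4-UAS reporter, 24 h dosing. Activity fitted upward against DMSO baseline.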

A short description of assay [20]: ATG_M_06_TRANS: Attagene TRANS-FACTORIAL HepG2 Assay for M06 Transcription Factor (Internal Marker) (AID 2282983; active means hit-call score of the fitted dose curve at least 0.9, where 1 is the maximum;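 further: reporter transcript level by RT-PCR then capillary electrophoresis fluorescence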). To be noted: HepG2 Attagene TRANS M06 internal marker reporter. In outline: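 Background control endpoint: reporter mRNA from transiently transfected HepG2 after 24 h dosing, detected by RT-PCR with capillary electrophoresis fluorescence. Analysed for gain versus DMSO.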

Values joined by “and” are separate entries in the source; they are usually repeats but may differ in a detail not shown here. Equal entries are not always repeated. Inconclusive results are not listed. Some structures have more than one record in an assay (separate samples or runs), and their calls can disagree. Active and inactive are the calls of the source. How the source made its calls, unless noted: active means hit-call score of the fitted dose curve at least 0.9, where 1 is the maximum; inactive means score below 0.9.

Chain of Nuclear receptor subfamily 4 group A member 2 (Homo sapiens) (P43354 whole entry, looked up, the tested form may be a part): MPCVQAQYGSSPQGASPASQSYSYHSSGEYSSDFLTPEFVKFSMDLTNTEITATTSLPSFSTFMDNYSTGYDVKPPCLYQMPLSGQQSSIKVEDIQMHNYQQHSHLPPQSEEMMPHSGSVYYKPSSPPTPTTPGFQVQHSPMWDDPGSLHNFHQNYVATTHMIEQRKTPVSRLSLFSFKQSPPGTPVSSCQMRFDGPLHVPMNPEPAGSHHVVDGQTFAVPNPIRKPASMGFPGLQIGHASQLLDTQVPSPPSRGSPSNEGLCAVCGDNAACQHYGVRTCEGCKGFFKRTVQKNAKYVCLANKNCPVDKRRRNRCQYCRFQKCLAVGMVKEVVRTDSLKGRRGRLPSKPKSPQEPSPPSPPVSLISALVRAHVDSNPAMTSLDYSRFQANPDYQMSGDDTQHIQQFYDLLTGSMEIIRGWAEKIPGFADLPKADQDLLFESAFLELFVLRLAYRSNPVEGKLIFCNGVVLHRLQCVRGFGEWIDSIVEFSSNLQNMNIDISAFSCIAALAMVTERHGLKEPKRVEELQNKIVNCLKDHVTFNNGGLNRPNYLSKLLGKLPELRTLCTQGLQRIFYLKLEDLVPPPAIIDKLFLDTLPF
Chain of Oxysterols receptor LXR-beta (Homo sapiens) (P55055 whole entry, looked up, the tested form may be a part): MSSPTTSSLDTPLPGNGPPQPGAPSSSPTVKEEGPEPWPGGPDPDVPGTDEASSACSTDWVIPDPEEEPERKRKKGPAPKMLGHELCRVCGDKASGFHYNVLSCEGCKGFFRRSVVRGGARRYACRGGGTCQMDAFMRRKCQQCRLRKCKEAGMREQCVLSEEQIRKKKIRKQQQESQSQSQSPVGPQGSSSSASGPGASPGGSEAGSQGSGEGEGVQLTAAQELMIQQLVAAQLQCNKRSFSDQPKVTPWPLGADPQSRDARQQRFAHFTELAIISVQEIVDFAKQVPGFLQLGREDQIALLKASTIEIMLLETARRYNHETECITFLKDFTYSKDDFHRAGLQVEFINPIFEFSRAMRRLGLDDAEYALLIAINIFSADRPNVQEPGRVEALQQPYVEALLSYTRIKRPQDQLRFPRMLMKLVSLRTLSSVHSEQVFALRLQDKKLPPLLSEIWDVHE
Chain of Hepatocyte nuclear factor 4-alpha (Homo sapiens) (P41235 whole entry, looked up): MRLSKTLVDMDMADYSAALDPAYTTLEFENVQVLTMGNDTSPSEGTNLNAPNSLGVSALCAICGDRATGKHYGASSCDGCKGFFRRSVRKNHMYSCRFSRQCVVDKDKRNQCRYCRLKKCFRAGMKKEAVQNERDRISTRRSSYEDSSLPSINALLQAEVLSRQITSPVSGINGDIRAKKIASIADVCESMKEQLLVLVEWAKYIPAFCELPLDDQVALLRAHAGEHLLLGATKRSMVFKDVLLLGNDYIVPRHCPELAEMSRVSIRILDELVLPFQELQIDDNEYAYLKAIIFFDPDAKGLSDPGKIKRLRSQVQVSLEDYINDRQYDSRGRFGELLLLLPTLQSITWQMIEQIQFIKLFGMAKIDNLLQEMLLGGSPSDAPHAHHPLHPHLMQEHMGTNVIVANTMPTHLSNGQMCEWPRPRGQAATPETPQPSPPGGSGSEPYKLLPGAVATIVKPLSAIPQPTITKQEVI
Chain of Nuclear respiratory factor 1 (Homo sapiens) (Q16656 whole entry, looked up): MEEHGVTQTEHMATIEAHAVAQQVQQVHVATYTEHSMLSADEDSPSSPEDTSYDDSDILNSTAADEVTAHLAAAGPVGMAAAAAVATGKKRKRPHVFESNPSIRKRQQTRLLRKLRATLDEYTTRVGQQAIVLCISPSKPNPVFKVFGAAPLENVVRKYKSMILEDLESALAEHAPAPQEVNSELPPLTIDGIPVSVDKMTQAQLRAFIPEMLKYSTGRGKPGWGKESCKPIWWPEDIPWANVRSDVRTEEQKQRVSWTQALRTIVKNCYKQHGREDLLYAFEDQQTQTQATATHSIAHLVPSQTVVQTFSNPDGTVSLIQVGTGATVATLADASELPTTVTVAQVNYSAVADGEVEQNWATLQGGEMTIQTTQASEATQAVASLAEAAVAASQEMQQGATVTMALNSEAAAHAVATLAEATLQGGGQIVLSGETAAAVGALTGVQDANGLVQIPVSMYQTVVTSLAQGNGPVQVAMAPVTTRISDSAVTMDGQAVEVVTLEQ
Chain of Cellular tumor antigen p53 (Homo sapiens) (P04637 whole entry, looked up): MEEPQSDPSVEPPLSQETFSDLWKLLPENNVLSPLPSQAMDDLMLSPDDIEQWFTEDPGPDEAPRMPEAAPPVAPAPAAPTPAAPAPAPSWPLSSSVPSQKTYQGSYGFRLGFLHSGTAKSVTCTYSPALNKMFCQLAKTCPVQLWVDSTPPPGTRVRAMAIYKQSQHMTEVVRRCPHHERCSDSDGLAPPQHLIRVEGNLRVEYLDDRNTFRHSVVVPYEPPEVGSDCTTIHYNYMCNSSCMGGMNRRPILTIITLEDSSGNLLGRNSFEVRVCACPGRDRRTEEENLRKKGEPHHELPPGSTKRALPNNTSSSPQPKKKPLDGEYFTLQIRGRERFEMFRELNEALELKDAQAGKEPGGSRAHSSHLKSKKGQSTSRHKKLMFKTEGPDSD
Chain of Oxysterols receptor LXR-alpha (Homo sapiens) (Q13133 whole entry, looked up, the tested form may be a part): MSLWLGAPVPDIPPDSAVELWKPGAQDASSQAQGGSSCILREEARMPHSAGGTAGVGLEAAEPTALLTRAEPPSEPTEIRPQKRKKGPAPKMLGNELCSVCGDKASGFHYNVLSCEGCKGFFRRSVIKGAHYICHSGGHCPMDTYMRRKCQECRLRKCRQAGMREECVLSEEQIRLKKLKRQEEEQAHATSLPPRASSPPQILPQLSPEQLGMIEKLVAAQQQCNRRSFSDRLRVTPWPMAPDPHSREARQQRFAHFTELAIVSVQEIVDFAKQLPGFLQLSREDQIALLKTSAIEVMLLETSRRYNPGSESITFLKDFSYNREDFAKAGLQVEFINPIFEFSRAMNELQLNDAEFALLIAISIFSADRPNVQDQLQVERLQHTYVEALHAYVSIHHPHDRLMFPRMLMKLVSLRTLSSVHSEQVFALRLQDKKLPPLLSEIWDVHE
Chain of Transcriptional activator Myb (Homo sapiens) (P10242 whole entry, looked up): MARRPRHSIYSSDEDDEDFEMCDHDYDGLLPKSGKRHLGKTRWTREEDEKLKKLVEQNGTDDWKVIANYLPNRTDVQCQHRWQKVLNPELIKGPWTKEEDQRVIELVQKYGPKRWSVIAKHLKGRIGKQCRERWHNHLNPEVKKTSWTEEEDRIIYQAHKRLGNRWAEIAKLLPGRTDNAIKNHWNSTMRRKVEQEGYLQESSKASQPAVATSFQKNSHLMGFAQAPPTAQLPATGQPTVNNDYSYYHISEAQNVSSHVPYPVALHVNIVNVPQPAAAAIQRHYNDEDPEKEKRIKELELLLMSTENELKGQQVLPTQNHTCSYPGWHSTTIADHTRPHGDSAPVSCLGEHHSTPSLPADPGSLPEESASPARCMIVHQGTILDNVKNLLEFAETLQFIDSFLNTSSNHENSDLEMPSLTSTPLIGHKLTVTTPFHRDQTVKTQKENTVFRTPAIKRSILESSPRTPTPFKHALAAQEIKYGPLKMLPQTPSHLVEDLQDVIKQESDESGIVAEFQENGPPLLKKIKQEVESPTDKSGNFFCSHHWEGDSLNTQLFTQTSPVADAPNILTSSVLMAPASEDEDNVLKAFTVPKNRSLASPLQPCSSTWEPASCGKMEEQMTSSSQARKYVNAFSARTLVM
Chain of Bile acid receptor (Homo sapiens) (Q96RI1 whole entry, looked up, the tested form may be a part): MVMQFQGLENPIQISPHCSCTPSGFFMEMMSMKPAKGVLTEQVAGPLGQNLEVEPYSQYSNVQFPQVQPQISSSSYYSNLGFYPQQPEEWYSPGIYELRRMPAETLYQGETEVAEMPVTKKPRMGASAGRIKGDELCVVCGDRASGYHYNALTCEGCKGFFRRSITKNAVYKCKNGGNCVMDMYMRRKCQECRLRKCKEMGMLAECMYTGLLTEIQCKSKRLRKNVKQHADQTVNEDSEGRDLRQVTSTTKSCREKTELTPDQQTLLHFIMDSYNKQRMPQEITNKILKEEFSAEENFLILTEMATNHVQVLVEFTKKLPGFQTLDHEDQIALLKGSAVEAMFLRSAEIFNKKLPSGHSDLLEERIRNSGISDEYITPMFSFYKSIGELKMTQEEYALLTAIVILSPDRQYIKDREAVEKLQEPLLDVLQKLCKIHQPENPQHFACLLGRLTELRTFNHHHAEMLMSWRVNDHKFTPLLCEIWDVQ
Chain of Estrogen-related receptor gamma (Homo sapiens) (P62508 whole entry, looked up, the tested form may be a part): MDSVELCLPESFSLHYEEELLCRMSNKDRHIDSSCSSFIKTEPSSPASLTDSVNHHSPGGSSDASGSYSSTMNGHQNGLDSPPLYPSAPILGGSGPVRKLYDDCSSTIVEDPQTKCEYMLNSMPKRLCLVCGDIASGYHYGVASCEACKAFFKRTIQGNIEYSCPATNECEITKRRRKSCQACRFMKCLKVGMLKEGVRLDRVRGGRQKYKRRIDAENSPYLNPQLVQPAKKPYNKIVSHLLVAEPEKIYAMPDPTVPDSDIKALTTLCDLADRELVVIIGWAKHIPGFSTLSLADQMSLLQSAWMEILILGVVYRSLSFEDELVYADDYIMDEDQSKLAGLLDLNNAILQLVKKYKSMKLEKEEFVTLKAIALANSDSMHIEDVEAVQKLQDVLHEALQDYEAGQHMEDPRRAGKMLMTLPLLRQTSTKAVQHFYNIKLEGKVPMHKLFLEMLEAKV

Regarding `CCC(C)(CC)c1cc(NC(=O)c2c(OC)cccc2OC)on1`, the result in assay [1], in assay [2], in assay [3], in [4], in assay [5] and in assay [6] was inactive. For the same compound, the result in assay [7], in assay [8], in [9], in assay [12], in assay [13] and in assay [14] was inactive. In addition, the half-maximal activity concentration (AC50) – broadly, the midpoint of the concentration-response curve, whichever way the signal moves – is 289 nM (active) in assay [10] and 1.64 µM (active) in assay [11].
As to `CCCCCCCCOC(=O)c1ccccc1C(=O)OCCCCCCCC`, the result in assay [15], in [3], in [5], in [6], in [7] and in assay [8] was inactive. Moreover, the result in assay [9], in assay [10], in [11], in assay [16], in assay [12] and in assay [13] was inactive. Moreover, in assay [17], the result was inactive.
As to `CCC(=O)O[C@H]1CC[C@H]2[C@@H]3CCC4=CC(=O)CC[C@]4(C)[C@H]3CC[C@]12C`, the AC50 in assay [18] was 25.3 µM (active); in assay [19], 3.11 µM (active) and 25.7 µM (active); in [6], 122 µM (active); in assay [8], 165 µM (active) and 163 µM (active); in assay [10], 158 µM (active) [middle of 4 runs]; in assay [11], 186 µM (active) and 73.4 µM (active) and 100 µM (active). In addition, the AC50 is 100 µM (active) in [16], 31.4 µM (active) in assay [12], 24.9 µM (active) in [13] and 35.6 µM (active) in assay [17]. The compound was classed as inactive in [18], in [19], in assay [2], in assay [20], in assay [3] and in [4]. Moreover, the compound was called inactive in assay [6], in [7], in [8], in assay [9], in assay [11] and in assay [16].
